From PubChem BioAssay (Tox21)
Several values for one entry are separate records, joined by “and”; a condition that tells them apart may be missing. Equal entries are not always repeated. Inconclusive results are not listed. Where a structure was tested more than once in an assay, its records may differ in their call. Activity calls are given as the source filed them. Unless noted, calls follow the shape of the full dose curve.

Columns and labels:
[1] = Nuclear factor erythroid 2-related factor 2/antioxidant responsive element (Nrf2/ARE) small molecule agonists: qHTS cell viability counter screen in human keratinocytes (AID 1919968; active = well fitted curve in the direction sought with a large enough effect in the repeat runs; an effect the other way counts as inactive or inconclusive; also: nearly all actives have a fitted effect of over 55% in size; also: potency is read from the fitted curve at half-maximal effect)
Method in brief: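 Viability counter-screen: KeratinoSens reporter cells, DMSO-delivered compounds, 23 h at 37 C, CellTiter-Fluor fluorescence.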

[2] = Nuclear factor erythroid 2-related factor 2/antioxidant responsive element (Nrf2/ARE) small molecule agonists: luciferase reporter gene qHTS assay in human keratinocytes (AID 1919969); also: nearly all actives have a fitted effect of over 35% in size
[3] = target: Gonadotropin-releasing hormone receptor (Homo sapiens) (UniProt P30968); assay: Human gonadotropin-releasing hormone receptor (GnRHR) small molecule agonists, calcium flux assay in GnRHR-HEK293 cells (AID 1920063); also: nearly all actives have a fitted effect of over 35% in size; also: potency is read from the fitted curve at half-maximal effect
Sequence of Gonadotropin-releasing hormone receptor (Homo sapiens) (P30968 whole entry, looked up): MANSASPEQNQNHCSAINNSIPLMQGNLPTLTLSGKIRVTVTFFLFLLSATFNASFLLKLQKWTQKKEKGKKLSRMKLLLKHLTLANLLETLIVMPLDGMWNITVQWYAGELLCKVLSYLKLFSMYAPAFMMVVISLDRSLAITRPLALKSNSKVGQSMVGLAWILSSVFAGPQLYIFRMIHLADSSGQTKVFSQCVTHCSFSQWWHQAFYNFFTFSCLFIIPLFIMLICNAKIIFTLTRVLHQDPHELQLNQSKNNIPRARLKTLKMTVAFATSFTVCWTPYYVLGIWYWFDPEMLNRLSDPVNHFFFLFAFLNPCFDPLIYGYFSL
Method in brief: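 Tox21-format agonist screen using human GnRHR-expressing HEK293 cells and a fluorescent calcium dye; kinetic 3-min fluorescence reading after compound addition, 15-point concentration series run in triplicate.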

[4] = target: KiSS-1 receptor (Homo sapiens) (UniProt Q969F8); assay: Human kisspeptin (KISS1R) small molecule agonists, calcium flux assay in KISS1R-HEK293 cells (AID 1920064; active = well fitted curve in the direction sought with a large enough effect in the repeat runs; an effect the other way counts as inactive or inconclusive)
Sequence of KiSS-1 receptor (Homo sapiens) (Q969F8 whole entry, looked up): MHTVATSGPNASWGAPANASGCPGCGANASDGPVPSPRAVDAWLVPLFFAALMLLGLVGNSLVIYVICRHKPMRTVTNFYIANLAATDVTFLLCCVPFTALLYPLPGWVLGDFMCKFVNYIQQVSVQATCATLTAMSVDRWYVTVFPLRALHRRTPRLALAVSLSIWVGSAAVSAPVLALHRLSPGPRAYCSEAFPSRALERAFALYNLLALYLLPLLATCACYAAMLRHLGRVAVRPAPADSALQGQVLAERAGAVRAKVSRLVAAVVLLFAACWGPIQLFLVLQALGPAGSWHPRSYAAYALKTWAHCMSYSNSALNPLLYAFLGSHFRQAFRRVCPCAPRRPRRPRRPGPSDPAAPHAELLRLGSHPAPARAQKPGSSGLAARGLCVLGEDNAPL
Method in brief: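 Intracellular calcium mobilization in KISS1R-HEK293 cells was recorded by fluorescence (Ex/Em 480/540) for 3 min following compound addition to cells pre-loaded 1 h with calcium dye.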

[5] = G protein-coupled receptor (GPCR) small molecule agonists, calcium flux assay: HEK293 wild type cell line counter screen (AID 1920065)
Method in brief: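 In this agonist-mode screen, ATP is the positive control and DMSO the vehicle. Cells grow 18 h before a 1 h dye incubation at 37 C; signal is taken at Ex/Em 480/540 over 3 min.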

[6] = p53 small molecule agonists, cell-based qHTS assay with human liver microsomes (AID 1963577)
Method in brief: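 Compounds act here after metabolic activation: human liver microsomes and NADPH, both at 0.5 mg/mL final, were co-added to p53RE-bla cells. Incubation ran 16 h at 37 C, followed by LiveBLAzer detection.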

[7] = p53 small molecule agonists, cell-based qHTS assay with rat liver microsomes (AID 1963578)
Method in brief: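 Read-out is beta-lactamase reporter fluorescence (LiveBLAzer, 2 h, room temperature, dark) in p53RE-bla cells treated 16 h at 37 C with compound, rat liver microsomes and NADPH, both 0.5 mg/mL final.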

[8] = p53 small molecule agonists, cell-based qHTS assay with human liver microsomes: qHTS cell viability counter screen (AID 1963579); also: nearly all actives have a fitted effect of over 45% in size; also: potency is read from the fitted curve at half-maximal effect
Method in brief: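 Cells carrying the p53 response-element beta-lactamase reporter are treated for 16 h at 37 C with test compounds in the presence of human liver microsomes and NADPH (both 0.5 mg/mL final); ATP-based CellTiter-Glo luminescence then reports viability.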

[9] = p53 small molecule agonists, cell-based qHTS assay: qHTS cell viability counter screen (AID 1963581); also: nearly all actives have a fitted effect of over 45% in size
Method in brief: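 Compounds are pinned onto HCT-116 p53RE-bla cells and left 16 h at 37 C. Following the reporter FRET read, ATP is quantified by CellTiter-Glo luminescence after 30 min at room temperature.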

[10] = p53 small molecule agonists, cell-based qHTS assay (AID 1963582; active = well fitted activation curve with a large enough effect in the signal ratio in the repeat runs, not every such curve was filed as active; the % refers to the signal ratio)
Method in brief: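 Agonist activity was scored from beta-lactamase FRET fluorescence in p53RE-bla cells treated 16 h at 37 C with compounds in DMSO, substrate incubation being 2 h at room temperature.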

[11] = target: 5-hydroxytryptamine receptor 2A (Homo sapiens) (UniProt P28223); assay: 5-hydroxytryptamine receptor 2A (HTR2A) small molecule antagonists, cell-based qHTS assay (AID 1963586); also: nearly all actives have a fitted effect of over 45% in size
Sequence of 5-hydroxytryptamine receptor 2A (Homo sapiens) (P28223 whole entry, looked up): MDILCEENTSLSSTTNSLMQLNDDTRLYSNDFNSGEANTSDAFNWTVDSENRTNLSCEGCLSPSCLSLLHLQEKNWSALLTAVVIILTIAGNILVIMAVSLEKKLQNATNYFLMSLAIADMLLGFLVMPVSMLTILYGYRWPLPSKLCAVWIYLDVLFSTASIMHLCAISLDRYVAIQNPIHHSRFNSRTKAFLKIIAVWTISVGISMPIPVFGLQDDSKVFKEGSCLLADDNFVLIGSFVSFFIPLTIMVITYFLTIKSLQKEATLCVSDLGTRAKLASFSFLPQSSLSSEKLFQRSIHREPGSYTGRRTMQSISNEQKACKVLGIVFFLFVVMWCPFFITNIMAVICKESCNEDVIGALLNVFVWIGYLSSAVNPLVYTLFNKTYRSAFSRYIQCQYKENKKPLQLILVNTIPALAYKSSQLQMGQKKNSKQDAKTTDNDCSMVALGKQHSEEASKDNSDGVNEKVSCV
Method in brief: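 Antagonist-mode intracellular calcium assay: DOI (4 nM) added after 5 min compound pre-incubation at room temperature to dye-loaded HTR2A-CHO cells. Fluorescence followed for 3 min, sampled every second.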

[12] = target: 5-hydroxytryptamine receptor 2A (Homo sapiens) (UniProt P28223); assay: 5-hydroxytryptamine receptor 2A (HTR2A) small molecule agonists, cell-based qHTS assay (AID 1963587); also: nearly all actives have a fitted effect of over 30% in size; also: potency is read from the fitted curve at half-maximal effect
Method in brief: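 Kinetic calcium-flux fluorescence (2 min, 1 sec intervals) after compound addition in agonist mode. HTR2A-CHO cells were cultured 18 h, then dye-loaded 1 h at 37 C.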

[13] = target: Muscarinic acetylcholine receptor M1 (Homo sapiens) (UniProt P11229); assay: Cholinergic receptor muscarinic 1 (CHRM1) small molecule antagonists, cell-based qHTS assay (AID 1963588); also: nearly all actives have a fitted effect of over 40% in size; also: potency is read from the fitted curve at half-maximal effect
Sequence of Muscarinic acetylcholine receptor M1 (Homo sapiens) (P11229 whole entry, looked up): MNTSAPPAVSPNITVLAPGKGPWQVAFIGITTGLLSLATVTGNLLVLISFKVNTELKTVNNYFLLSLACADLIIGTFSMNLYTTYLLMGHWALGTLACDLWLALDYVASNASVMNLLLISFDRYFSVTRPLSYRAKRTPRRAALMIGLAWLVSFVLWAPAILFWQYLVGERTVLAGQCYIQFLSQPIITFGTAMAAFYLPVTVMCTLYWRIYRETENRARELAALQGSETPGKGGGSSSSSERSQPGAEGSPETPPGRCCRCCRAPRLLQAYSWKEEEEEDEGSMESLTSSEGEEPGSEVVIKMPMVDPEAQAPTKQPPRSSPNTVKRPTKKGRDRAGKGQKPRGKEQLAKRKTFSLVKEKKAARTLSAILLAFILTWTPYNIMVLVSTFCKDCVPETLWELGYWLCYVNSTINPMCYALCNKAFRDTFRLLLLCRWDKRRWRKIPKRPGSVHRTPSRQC
Method in brief: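 CHRM1-CHO calcium-flux assay, antagonist mode. Cells were seeded 18 h, dye-loaded 1 h at 37 C and given compound for 5 min at RT, then acetylcholine was added at 50nM. FDSS fluorescence was read 3 min; 15 concentrations, three runs.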

[14] = target: Muscarinic acetylcholine receptor M1 (Homo sapiens) (UniProt P11229); assay: Cholinergic receptor muscarinic 1 (CHRM1) small molecule agonists, cell-based qHTS assay (AID 1963589); also: nearly all actives have a fitted effect of over 35% in size
Method in brief: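 Stable CHRM1-CHO cells (human receptor) were incubated 18 h, dye-loaded for 1 h at 37 C and exposed to test compounds for agonist activity, with calcium-dependent fluorescence followed kinetically.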

[15] = cAMP Responsive Elements (CRE) small molecule agonists, cell-based qHTS assay (AID 1963590)
Method in brief: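 FRET-based beta-lactamase readout (LiveBLAzer B/G, 2 h RT) quantified CRE activation in HEK 293T CRE-bla cells after 3 h treatment with DMSO-dissolved compounds.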

[16] = cAMP Responsive Elements (CRE) small molecule antagonists, cell-based qHTS assay (AID 1963591; active = well fitted inhibition curve with a large enough effect in the signal ratio in the repeat runs, not every such curve was filed as active; the % refers to the signal ratio)
Method in brief: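 qHTS in CRE-bla HEK 293T cells: compound in DMSO, then 0.25 uM NKH477 (final), 3 h at 37 °C/5% CO2; beta-lactamase FRET read-out after 2 h substrate incubation.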

[17] = target: Beta-2 adrenergic receptor (Homo sapiens) (UniProt P07550); assay: Adrenergic beta2 receptor (ADRB2) small molecule antagonists, cell-based qHTS assay (AID 1963592); also: series mostly up to about 92 µM; nearly all actives have a fitted effect of over 50% in size
Sequence of Beta-2 adrenergic receptor (Homo sapiens) (P07550 whole entry, looked up): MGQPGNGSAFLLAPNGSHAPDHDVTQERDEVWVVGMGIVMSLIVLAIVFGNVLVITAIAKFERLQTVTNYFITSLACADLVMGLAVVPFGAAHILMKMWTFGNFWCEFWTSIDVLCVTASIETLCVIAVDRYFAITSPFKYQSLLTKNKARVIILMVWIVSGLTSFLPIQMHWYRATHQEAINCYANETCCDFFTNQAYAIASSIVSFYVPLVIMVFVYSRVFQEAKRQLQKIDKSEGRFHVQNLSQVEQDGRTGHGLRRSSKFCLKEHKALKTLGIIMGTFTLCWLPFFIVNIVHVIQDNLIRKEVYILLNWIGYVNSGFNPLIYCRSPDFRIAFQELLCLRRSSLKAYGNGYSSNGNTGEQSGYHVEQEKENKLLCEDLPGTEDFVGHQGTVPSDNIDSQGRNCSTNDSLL
Method in brief: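 Cells (CHO, stable ADRB2 overexpression) incubated 18-20hr at 37C; compounds added from DMSO; agonist mix (1nM isoproterenol, 100uM IBMX, 25uM Ro-20-1724) added; 0.5hr RT; d2-cAMP and anti-cAMP-cryptate added; 1hr RT; 665/615 nm read.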

[18] = target: D(2) dopamine receptor (Homo sapiens) (UniProt P14416); assay: Dopamine D2 receptor (DRD2) small molecule agonists, cell-based qHTS assay (AID 1963594); also: nearly all actives have a fitted effect of over 35% in size
Sequence of D(2) dopamine receptor (Homo sapiens) (P14416 whole entry, looked up): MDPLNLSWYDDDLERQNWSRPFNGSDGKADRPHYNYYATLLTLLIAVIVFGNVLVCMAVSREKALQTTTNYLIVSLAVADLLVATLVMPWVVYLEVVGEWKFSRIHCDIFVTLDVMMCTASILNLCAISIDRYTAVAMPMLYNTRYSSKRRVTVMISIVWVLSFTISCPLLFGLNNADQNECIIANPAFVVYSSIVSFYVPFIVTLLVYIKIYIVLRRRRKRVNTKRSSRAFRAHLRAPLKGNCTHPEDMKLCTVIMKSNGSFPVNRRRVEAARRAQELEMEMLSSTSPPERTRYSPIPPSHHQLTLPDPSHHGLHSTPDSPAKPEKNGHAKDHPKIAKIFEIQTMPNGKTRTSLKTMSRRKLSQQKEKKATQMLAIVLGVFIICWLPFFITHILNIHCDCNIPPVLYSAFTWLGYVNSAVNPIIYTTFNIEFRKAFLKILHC
Method in brief: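 cAMP accumulation in DRD2-HEK293 cells measured by HTRF after 1 h detection; compounds added 10 min before NKH477 (200nM […]) forskolin-analogue stimulation, 30 min at room temperature, with Ro20-1724 present at 0.1 mM final.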

[19] = target: D(2) dopamine receptor (Homo sapiens) (UniProt P14416); assay: Dopamine D2 receptor (DRD2) small molecule antagonists, cell-based qHTS assay (AID 1963595; active = well fitted inhibition curve with a large enough effect in the signal ratio in the repeat runs, with a control signal flat; the % refers to the signal ratio)
Method in brief: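 In this cell-based antagonist screen, compounds act for 10 min at room temperature before a 30 min challenge with 12 nM quinpirole and 200 nM NKH477. cAMP is quantified by HTRF competition in DRD2-HEK293 cells containing 0.1 mM Ro20-1724.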

[20] = p53 small molecule agonists, cell-based qHTS assay with rat liver microsomes: qHTS cell viability counter screen (AID 1963580); also: nearly all actives have a fitted effect of over 45% in size; also: potency is read from the fitted curve at half-maximal effect
Method in brief: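 HCT-116 p53RE-bla, 4,000 cells/well, 5 h pre-incubation; cpd + rat liver microsomes 0.5 mg/mL + NADPH 0.5 mg/mL (final); 16 h, 37 C; CellTiter-Glo, 30 min RT; luminescence.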
% is scaled to controls: 0 for no effect and ±100 for the full control effect.

CCCC(C)(COC(N)=O)COC(N)=O
inactive: Potency [1] | Potency [2] | Potency [3] | Potency [4] | Potency [5] | Potency [6] | Potency [7] | Potency [8] | Potency [9] | Potency [10] | Potency [11] | Potency [12] | Potency [14] | Potency [15] | Potency [16] | Potency [17] | Potency [18] | Potency [19]
active: Potency [13] 19.9 nM

Brc1c(Br)c(Br)c(Oc2c(Br)c(Br)c(Br)c(Br)c2Br)c(Br)c1Br
inactive: activity change, negative = cytotoxicity [1] -0.108% [at 19 µM] | activity, positive = activation [2] -3.66% [at 19 µM] | activity change [3] -0.419% [at 11.8 µM, stronger effect = higher value] | activation [4] -2.44% [at 15.8 µM] | activation [5] 1.15% [at 11.8 µM] | activation [6] -0.0858% [at 13.5 µM] | activation [7] 0.633% [at 13.6 µM] | activity change, negative = cytotoxicity [8] 1.7% [at 13.5 µM] | activity change, negative = cytotoxicity [20] 4.17% [at 13.5 µM] | activation [10] 0.0757% [at 13.5 µM] | activity, negative = inhibition [11] 9.26% [at 12.7 µM] | activation [12] 1.53% [at 15.9 µM] | activity, negative = inhibition [13] -22.2% [at 12.6 µM] | activation [15] 0.588% [at 19 µM] | activity change, negative = inhibition [16] -8.08% [at 18.9 µM] | activity change, negative = inhibition [17] 1.07% [at 19 µM] | activation [18] 4.7% [at 19 µM] | activity change, negative = inhibition [19] 0.371% [at 18.9 µM]

O=C1C2(Cl)C3(Cl)C4(Cl)C(Cl)(Cl)C5(Cl)C3(Cl)C1(Cl)C5(Cl)C24Cl (stereo unspecified)
inactive: Potency [2] | Potency [4] | Potency [5] | Potency [6] | Potency [7] | Potency [17]
31.9 µM (active) and inactive: Potency [8]
active: Potency [1] 19 µM and 29.3 µM | Potency [3] 38.3 µM | Potency [20] 45 µM | Potency [12] 54 µM and 46.9 µM | Potency [13] 29.3 µM and 20.2 µM

N#CCCC#N
inactive: Potency [1] | Potency [2] | Potency [3] | Potency [4] | Potency [5] | Potency [6] | Potency [7] | Potency [8] | Potency [9] | Potency [10] | Potency [11] | Potency [12] | Potency [13] | Potency [14] | Potency [15] | Potency [16] | Potency [17] | Potency [18] | Potency [19]

O=C(O)C1C(C(=O)O)C2(Cl)C(Cl)=C(Cl)C1(Cl)C2(Cl)Cl (stereo unspecified)
inactive: Potency [1] | Potency [2] | Potency [3] | Potency [4] | Potency [5] | Potency [6] | Potency [7] | Potency [8] | Potency [9] | Potency [10] | Potency [11] | Potency [12] | Potency [13] | Potency [14] | Potency [15] | Potency [16] | Potency [17] | Potency [18] | Potency [19]

CCOC(=O)c1cncn1C(C)c1ccccc1 (stereo unspecified)
inactive: Potency [1] | Potency [2] | Potency [3] | Potency [4] | Potency [5] | Potency [6] | Potency [7] | Potency [8] | Potency [20] | Potency [10] | Potency [13] | Potency [15] | Potency [16] | Potency [17] | Potency [18] | Potency [19]

CCCCC(C#N)(Cn1cncn1)c1ccc(Cl)cc1 (stereo unspecified)
inactive: Potency [1] | Potency [2] | Potency [3] | Potency [4] | Potency [5] | Potency [6] | Potency [7] | Potency [8] | Potency [20] | Potency [10] | Potency [11] | Potency [12] | Potency [13] | Potency [14] | Potency [16] | Potency [17] | Potency [18] | Potency [19]
